# ChEMBL document CHEMBL4513216, “Probing the Open Global Health Chemical Diversity Library for Multistage-Active Starting Points for Next-Generation Antimalarials” (ACS Infect Dis, 2020)
# Among all 69,000 compounds or so, about 8,600 (12%) showed an effect of 50% or more. Only a selection was taken, and strong results are over-represented in it overall.
# System: Plasmodium berghei
# Assay: Screen against P. berghei liver stage (PbLuc), transformed with Luciferase, at 10uM
# Type: functional, HepG2
# Details: tested at 10 uM
row,SMILES,INHIBITION [%]
1,CCc1nc(CN(C(C)=O)C2CCN(Cc3cnc(C)cn3)C2)no1 (centres undefined),12.4
2,Cc1nc(CCNc2nc(N(C)C)nc3c2CCCC3)cc(=O)[nH]1,24.7
3,CC(C)NC(=O)c1ccc2c(c1)C1(CCN(C(C)C)CC1)C(=O)N2,-25.1
4,Cc1nc(COC[C@@]23CCC[C@@H]2CN(Cc2nccs2)C3)cs1,42.6
5,Cc1n[nH]c2ncc(CNC3CCCN(c4ncccn4)C3)cc12 (centres undefined),73.5
6,CCn1ncc(CNc2[nH]cnc3nncc2-3)c1C,25.3
7,Cn1ccnc1SCCNc1nccc(C(F)(F)F)n1,-1.16
8,CN(CCO)Cc1cc(Cl)ccc1OCC(O)CN1CCCCCC1 (centres undefined),-26.8
9,CN(C)S(=O)(=O)c1ccc(-c2nc(C#N)c(NC3CC3)o2)o1,15.4
10,Cn1[nH]c(C2CCC2)c(-c2ccc3c(c2)OCO3)c1=N,64.7
11,Cc1ccc2c(n1)N(Cc1cccnc1)CCN(C(=O)C1CC1)C2,31.1
12,Cc1csc(N2CCN(CC(=O)Nc3ccncc3)CC2C)n1 (centres undefined),71.75
13,CCN(CCO)C[C@@H]1CN(C(=O)c2sc3ccccc3c2C)C[C@@H]1CO,47.6
14,Cc1ccnc(C2CCCN2C(=O)CN(C)C)n1 (centres undefined),-16.5
15,COc1ccc(C2Nc3ccccc3N=C3CNC(=O)C32)cc1OC (centres undefined),10.4
16,O=c1[nH]c2c(c(=O)n1C1CCCCC1)CCC2NCCc1ccccc1 (centres undefined),37.9
17,Cc1cccc(CN2CCC3(CC2)COC(COCC2CC2)C3)n1 (centres undefined),43
18,CCc1ccccc1NC(=O)c1cccc(N(C)S(C)(=O)=O)c1C,-15.3
19,CC(C)c1cnc(CN(C)C2CCN(CCS(C)(=O)=O)C2)o1 (centres undefined),38.5
20,Cc1cc(C(=O)N2CC[C@](C)(O)[C@H](C)C2)c(C)n1C,-12.2
21,COc1ccc2nnc(CCCC(=O)NCCc3ccccc3)n2n1,-31
22,Cc1cc(NCCS(C)(=O)=O)nc2cc3c(cc12)CCC3,41.5

row,SMILES,INHIBITION [%]
1,COC1CN(C(=O)Nc2ccccc2)CCC(=O)N(C)c2ccccc21 (centres undefined),13.1
2,O=C(c1cnccn1)N1CCc2ncc(CN3CCOCC3)n2CC1,48.6
3,Cc1ccc(CCCC(=O)N2CCC(CS(N)(=O)=O)CC2)s1,-0.554
4,c1ccc(-c2nnc(CN3CCCC(Cn4cncn4)C3)o2)cc1 (centres undefined),9.31
5,O=c1n(CCNCc2ccc(-c3ccccc3)cc2)nc2ccccn12,35.7
6,CC(=O)Nc1ncc(S(=O)(=O)N2CCC(C)CC2)s1,61.2
7,O=C(Cc1ccccc1)N1CCn2cc(Cn3cncn3)nc2C1,-28.7
8,Cc1cc(C2CCCN2Cc2ccc(S(=O)(=O)N(C)C)o2)on1 (centres undefined),5.9
9,Cc1nc(C)c(C)c(N2CCC(NCCOc3ccccc3)CC2)n1,77.8
10,O=C1N(CCc2ccccc2)CCCC12CCN(C(CO)CO)C2 (centres undefined),-33.9
11,Cc1nc(NC2CCN(C(=O)C3CC3)CC2)c2cnn(C)c2n1,-25.2
12,O=C([C@H]1CCCO1)N1CCC2(CC1)C(=O)N(CC1CC1)c1ccccc12,17.4
13,Cc1nc[nH]c1-c1nc2cc(S(=O)(=O)N3CCCC3)ccc2n1C,4.71
14,COc1cccc(C2SCC(=O)Nc3n[nH]cc32)c1OC(C)C (centres undefined),40
15,O=C(c1ccccc1)N1CCO[C@@H]2CN(c3cnccn3)C[C@@H]2C1,37.9
16,Cc1ccc(N2CC3(COCCN(Cc4ccncc4)C3)OCC2=O)s1 (centres undefined),-36
17,CN(C)c1cccc(C(=O)N2CCCSCC2CN2CCCC2)c1 (centres undefined),11
18,Fc1ccc(CCN2CCC(c3nnc(-c4cccnc4)o3)CC2)cc1,35.3
19,CN1C(=O)CC(c2cnn(C)c2)C12CCN(C(=O)c1cccn1C)CC2 (centres undefined),26.4
20,COc1ccc2nc(C3CC3)cc(C(=O)NCc3noc(C)n3)c2c1,57.2
21,O=C(c1ccoc1)N1CCCC2(CCC(=O)N2Cc2ccncc2)C1 (centres undefined),51.2
22,Cc1cccc(C)c1OCC(=O)NS(=O)(=O)c1c(C)noc1C,-55.8

row,SMILES,INHIBITION [%]
1,Cc1nn(C)c(N(C)C)c1CNCc1cccc(Cl)c1,68.1
2,CC[C@@H](c1ccccc1)n1c(C2CC2)n[nH]c1=O,37.3
3,C[C@H](O)CNc1cc(-c2cn[nH]c2)ncn1,24.8
4,Nc1nnc(C2CC(=O)N(c3ccccc3)C2)s1 (centres undefined),44.9
5,Cn1cc(N2C[C@@H]3CN(Cc4ccccn4)C[C@@H]3C2=O)cn1,34.9
6,COC(=O)CC(NC(=O)c1ccc(OC)cc1OC)c1cccs1 (centres undefined),7.08
7,CC(=O)N1CCCC1c1nnn2cc(Nc3ccccc3)ccc12 (centres undefined),2.41
8,CC(=O)N1N=C(c2ccco2)OC1C(=O)NCC(C)C (centres undefined),-4.32
9,CCOC(=O)N1CCN(c2nc(N3CCCC3)c3ccccc3n2)CC1,3.68
10,O=c1oc(-c2ccc(F)cc2)nn1CC1CCCCO1 (centres undefined),59.3
11,COc1cc(C)ccc1C(=O)N1C[C@@H](CN(C)CCO)[C@@H](CO)C1,-1.38
12,CC(Cn1cccn1)NCc1cnc(N2CCCC2)nc1 (centres undefined),53.2
13,Cc1csc(CCNC(=O)N2CCC(NC(=O)OC(C)(C)C)CC2)n1,13.3
14,CNC(=O)c1ccc(-c2ccc(CNC(=O)COC)cc2)nc1C,10.9
15,CN1N=C(c2nc(Cc3cccc(Br)c3)no2)CCC1=O,25.4
16,COc1ccccc1N1CCN(C(=O)Cn2nc(C)cc2C)CC1(C)C,52.8
17,CCNS(=O)(=O)c1ccc(C)c(C(=O)N(C)Cc2ccco2)c1,26.8
18,CC(C)=CCC1(C(=O)O)CCCN(CCC(=O)NC2CC2)C1 (centres undefined),61.8
19,CCOc1cccc2c1OCC(C(=O)NS(=O)(=O)c1c(C)noc1C)=C2,-6.44
20,CN(c1ccc(C(=O)NCCCN2CCCC2)c(Cl)c1)S(C)(=O)=O,40.9
21,COC(=O)c1cccc(C(=O)N2CCN(c3ccc(Cl)cc3)CC2)n1,-18.3
22,CN(C)C1(C(=O)NC2CCC(Oc3ccccc3C#N)CC2)CCC1 (centres undefined),67.4

row,SMILES,INHIBITION [%]
1,Cc1cc(C(=O)N2CC[C@@H]3CN(S(C)(=O)=O)CCO[C@@H]3C2)c(C)o1,37
2,CCC(CN1CCCC1)NC(=O)Cc1c(C)[nH]c2cc(C)cc(C)c12 (centres undefined),6.32
3,CC(C)CN1C(=O)CC[C@H]2CN(C(=O)Cn3ccc(=O)cc3)CC[C@H]21,33.9
4,CCc1nc2c(c(C)c(C)n2Cc2cccnc2)c(N)c1C,29.1
5,O=C(c1cc2c([nH]c1=O)CCC2)N1CCCC1c1ccc(F)cc1 (centres undefined),20.6
6,CCc1ncc(CN2CCC(Oc3ccccc3OC)CC2)cn1,-40
7,CC(C)CN1CC[C@@H]2[C@@H]1CCN2C(=O)N(C)C,3.88
8,Clc1ccc2oc(C3CCN(Cc4cccnc4)CC3)nc2c1,73.4
9,Cc1ccc(SCC2CNc3nc4ccccc4c(=O)n32)c(C)c1 (centres undefined),49.9
10,Fc1ccc(OCC2CCCO2)c(NCc2noc(C3CC3)n2)c1 (centres undefined),35.5
11,Cc1ccccc1OC1CCN(CC(=O)Nc2c(C)nn(C)c2C)CC1,52.5
12,Cc1cc(NCCS(C)(=O)=O)nc2ccccc12,8.05
13,O=C(c1cscn1)N1CCC(Cc2cnc3[nH]ccc3c2)C1 (centres undefined),-14.1
14,O=C(Cn1cnc2ccsc2c1=O)NCCCc1nnc2ccccn12,34.3
15,CCn1cc(S(=O)(=O)Nc2nc3c(s2)CCCC3)cn1,-35.4
16,Cc1nn(C)c(C)c1OCC(=O)NCC(O)c1ccccc1F (centres undefined),57.5
17,C[C@]1(O)CN(CCO)CC[C@@H]1Oc1cccc(F)c1,59
18,CCN(CC)CC1CCN(Cc2ccn(C)c(=O)c2)CC1,-18
19,COC1CCN(C(=O)COC(C)=O)CC(=O)N(C)c2ccccc21 (centres undefined),32.1
20,CN1CCCC1CCn1ccnc1-c1ccc2ccccc2n1 (centres undefined),72.3
21,COC(=O)c1cnc(C(=O)N(c2ccc(OC)c(F)c2)C(C)C)cn1,-54.5
22,CN(C)c1nccc(C2CN(C(=O)CO)C2)n1,1.5

row,SMILES,INHIBITION [%]
1,O=C(NCc1nc2cc(F)ccc2[nH]1)c1ccc[nH]1,-7.16
2,COc1ccc(N2CCC(N3C[C@H](NC(C)=O)[C@@H](C(C)C)C3)CC2)cc1,33
3,Cn1cc(N2C(=O)CC[C@@H]3[C@H]2CCN3Cc2cccc(C#N)c2)cn1,-24.1
4,Cc1cccc(NS(=O)(=O)c2cc3c(c(C(=O)O)c2)OCCO3)c1,7.27
5,Cc1nc(C2(O)CCCNCC2)sc1CCOc1ccccc1Cl (centres undefined),55.6
6,CCS(=O)(=O)N1CCc2ccc(NC(=O)Nc3ccccc3)cc21,88.5
7,CN1CC2(CCN(Cc3cccnc3)CC2)c2cc(F)ccc21,-29.8
8,CCN(Cc1ccncc1)C1CCCN(C/C=C/c2ccc(F)cc2)C1 (centres undefined),55.9
9,CN(Cc1ccncc1)C(=O)CCNS(=O)(=O)c1cccnc1,20.9
10,COc1cc2nc(NCc3scnc3C)nc(N)c2cc1OC,45
11,CC(=O)N1CCC2(CC1)c1ncc(-c3ccc(F)cc3)n1CCN2C,39.4
12,CS(=O)(=O)NCCC(=O)NCc1cccnc1-n1cnc2ccccc21,41.2
13,Cc1ccc([C@]2(O)CC[C@H]3CN(Cc4ccccc4F)C[C@H]32)nc1,-18.2
14,CC1(c2ccccc2)CCCN(Cc2nnc(-c3cccnc3)o2)C1 (centres undefined),5.91
15,COc1cccc(C(=O)N2CCCC(C(=O)CCc3ccccc3)C2)c1 (centres undefined),65
16,CN(C)S(=O)(=O)N1CCCC(c2cccc(Cc3ccccc3F)n2)C1 (centres undefined),15.9
17,O=C(c1ccnnc1)N1C[C@H](OCc2ccccn2)[C@H]2COC[C@H]21,5.67
18,O=C(COCc1nc(-c2ccncc2)no1)N1CCOCC1,1.06
19,CCCN(CCO)C(=O)C1CCC(=O)N(CCc2ccc(Cl)cc2)C1 (centres undefined),-39.9
20,CCOC(=O)N1CCN(C(=O)c2cc(-c3ccc(Cl)cc3Cl)on2)CC1,-6.91
21,CC(=O)NC1CCCN(c2ccc(C#N)cc2C(F)(F)F)C1 (centres undefined),-17.9
